Assay outcomes (PubChem)
MARV entry inh = blocks Marburg virus binding to or entry into cells | Marburg virus pseudotyped entry inhibition, cell reporter | Potency, µM (highest dose often 37.8 µM), hits mostly inhibitors | 300,000 tested, 1.8% active | AID 540276; calls by dose curve; tested in HEK293 cells
FMDV inh = foot and mouth disease virus antiviral activity; AID 1159524; FMDV antiviral cell-based qHTS; Potency, µM (top dose mostly 57.9 µM), most hits filed as inhibitors; 410,000 tested, 1.2% active; calls by dose curve; tested in HEK293T cells; note: read-out not given here; nearly all actives have a fitted effect of over 45% in size
LASV entry inh = blocks Lassa virus binding to or entry into cells; Lassa virus pseudotype entry inhibition, cell reporter; Potency, µM (top dose mostly 37.9 µM), hits mostly inhibitors; 300,000 tested, 1.2% active; calls by dose curve; tested in HEK293 cells; note: nearly all actives have a fitted effect of over 50% in size
HCMV inh = blocks human cytomegalovirus replication | HFF cells, HCMV-luciferase reporter, 72 h; stronger effect = lower value | activity change, negative = inhibition, % at 57.5 µM | 410,000 tested, 4.5% active | AID 1259415; in the data active = activity change below about -60%; inconclusive = no clear call, values can overlap the other calls; inactive = above about -39%
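Two-dose cell screen: HFF monolayers treated with compounds and infected with luciferase-expressing HCMV at 1 PFU/cell, 72 h at 37C, then lysed for luciferase measurement.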
Giardia FBPA inh = inhibitors of Giardia lamblia fructose-1,6-bisphosphate aldolase; purified Giardia FBPA; Potency, µM (highest dose often 59.6 µM), most hits filed as inhibitors; AID 2451; 290,000 tested, 0.71% active; A8B2U2; note: nearly all actives have a fitted effect of over 55% in size
Target sequence (A8B2U2 whole entry, looked up): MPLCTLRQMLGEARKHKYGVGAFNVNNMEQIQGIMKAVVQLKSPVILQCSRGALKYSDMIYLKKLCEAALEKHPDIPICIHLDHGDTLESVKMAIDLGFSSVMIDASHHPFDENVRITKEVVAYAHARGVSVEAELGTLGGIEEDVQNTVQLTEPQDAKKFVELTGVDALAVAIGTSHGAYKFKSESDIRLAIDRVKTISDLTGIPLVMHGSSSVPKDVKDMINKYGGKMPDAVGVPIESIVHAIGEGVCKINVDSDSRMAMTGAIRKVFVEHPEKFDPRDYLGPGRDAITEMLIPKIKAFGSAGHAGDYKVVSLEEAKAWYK
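40 nM FBPA preincubated 10 min at RT with compound (up to 57.5 uM final), then substrate plus GAPDH/TPI/NAD/arsenate coupling and diaphorase/resazurin added. Fluorescence read after 20 min at RT, 525/598 nm.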
HCV inh = HCV inhibition; Huh7.5.1 HCVcc-Cre infection, luciferase reporter, 44 h; Potency, µM (doses to about 41.8 µM), actives largely listed as inhibitors; 340,000 tested, 3.4% active
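1,000 cells/well; 4 h culture; + compound; + HCVcc-Cre (~0.5 moi); 44 h; luciferase substrate, RT 15 min; read 15 sec.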
Numbers stand for hits; n = inactive; u = inconclusive; x = no result shown; ! = not active in a repeat; [ ] = another dose, or the depositor's remark. Most compounds without a hit are left out; they make up all but 8.3% or so of the library. Unless noted, calls come from the whole dose curve; as a rule, active = well fitted curve in the direction sought with a large enough effect; inconclusive = small, poorly fitted or top-dose-only effect, or another doubt; inactive = no such curve, though single readings can be large; an effect the other way counts as inactive or inconclusive.

SMILES	MARV entry inh	FMDV inh	LASV entry inh	HCMV inh	Giardia FBPA inh	HCV inh
O=C(O[C@@H]1Cc2c(O)cc(O)cc2OC1c1ccc(O)c(O)c1)c1cc(O)c(O)c(O)c1 (some centres undefined)	x	n	x	x	u	x
COc1ccc(COc2cc(-c3cccc(OC)c3)nc3ccc(N)cc23)cc1	u	n	u	-90	n	u
COc1cc(C(=O)c2cc3c(cc2C)OCO3)cc(OC)c1OC	x	n	x	-67.8	x	x
CSc1ccc(-c2ccc3c(c2)CC(CNC(=O)Cn2nc(C)nc2C)O3)cc1 (centres undefined)	x	n	x	x	x	x
Fc1ccccc1N=C1NN=C(c2ccccc2)CS1	11.2µM	n	u	-98.1	n	u
Cc1ccc(Nc2nc(-c3cccnc3)cs2)cc1C	x	n	x	n	n	u
O=C(CN(Cc1ccco1)Cc1ccco1)Nc1cc(S(=O)(=O)N2CCCCC2)ccc1Cl	x	u	x	-83.2	x	10µM
COc1ccc2c(c1)C(=O)C(=O)N2CCS(=O)(=O)c1ccccc1	x	n	x	u	x	n
Cc1ccc(CNC(=O)[C@H](C)N2C(=O)N3CCc4c([nH]c5ccccc45)[C@@]3(C)C2=O)cc1	x	u	x	n	n	u
CCCC[C@H]1C2=C3[C@@H](CC(C(=O)OC)=C[C@@H](C(=O)OC)[C@H]3C(C)(C)C2=O)n2c(=O)n(C)c(=O)n21	x	x	x	x	n	x
COc1ncc2nc(C)c(=O)n(CCC#N)c2n1	x	n	x	x	n	x
COc1ccc(-c2nc(-c3ccccc3)c(NC(C)C)o2)cc1	u	x	x	x	n	x
Cc1c(C)n(CCc2ccccc2)c2ncnc(NCCCN(C)C)c12	8.9µM	n	n	u	n	u
Cc1c(Br)cc(C(=O)N2CCN(CCO)CC2)c(C)c1C	n	n	n	-101	n	n
COCCn1c(C)cc(C2=NNC(=Nc3ccccc3F)SC2)c1C	u	u	2µM	-73.0	n	n
Cc1ccc(C(=O)CN2/C(=C(\O)c3ccccc3)C(=O)c3ccccc3S2(=O)=O)c(C)c1	u	n	18µM	x	n	u
O=C(Nc1cccc2cccnc12)c1cccc2ccccc12	u	n	n	u	n	u
COc1ccc(N(C(=O)/C=C/C(=O)Nc2cc(C)on2)C(C(=O)NC2CCCC2)c2ccccc2C)cc1 (centres undefined)	9.2µM	n	u	-64	n	u
Cc1cc(C)c2c(c1)-c1c(ssc1=S)C(C)(C)N2C(=O)CSc1nncn1C	14µM	n	u	n	n	13µM
CC(=O)c1ccc(N2CCN(C(=O)C3CCN(S(=O)(=O)c4cccc5nonc45)CC3)CC2)cc1	x	n	u	n	x	x
O=C(Nc1cccc(F)c1)N1CCCC2(CCN(S(=O)(=O)c3ccccc3)CC2)C1	x	n	x	x	n	x
CCCCCOC(=O)c1[nH]c2c(c1C)C(=O)CC(c1ccco1)C2 (centres undefined)	0.46µM	u	u	x	n	u
COc1ccc(Nc2ncnc3sccc23)cc1OC	n	n	n	n	n	n
CC[C@]12c3[nH]c4cc(CCC(=O)N(C)C)ccc4c3CCN1C(=O)[C@@H](CC(=O)NCc1cccc(C(F)(F)F)c1)C[C@@H]2C(=O)N1CCN(C(=O)c2ccco2)CC1	n	n	x	n	x	n[8.37 µM]
CCN1C(=O)/C(=C/C=C2\C=CN(CC)c3ccccc32)SC1=S	u	13µM	n	n	u	u
SMILES	MARV entry inh	FMDV inh	LASV entry inh	HCMV inh	Giardia FBPA inh	HCV inh
O=C(O)c1ccc(N=Cc2c(O)[nH]c(=O)[nH]c2=O)cc1	n	n	n	-76.1	n	n
COc1cc(C2Nc3ccccc3-c3nnc(SCc4ccc(C)cc4)nc3O2)cc(OC)c1O (centres undefined)	u	22.4µM	n	n	x	x
COc1ccc(-n2c(C)c3c(C)nnc(C)c3c2C)cc1OC	x	n	x	-60	x	x
CC(C)(C)C1CCC(CN2C(Nc3ccccc3)=NC[C@@H]2Cc2ccccc2)CC1 (some centres undefined)	x	u	x	-76	x	u
COC(=O)c1ccc(C(=O)N2CCc3c(C(=O)NC(C)c4ccco4)c(OC)cc(=O)n3CC2)cc1 (centres undefined)	x	n	x	x	x	x
COC(=O)Nc1ccc(S(=O)(=O)Nc2ccc(O)cc2)cc1	n	x	n	-66.7	n	u
CCOC(=O)[C@H](C)Sc1nc(-c2cccs2)ccc1C#N	n	x	x	x	x	x
COc1ccc(-c2n[nH]c3c2CN(C(=O)c2ccc(OC)c(OC)c2)CC3)cc1	x	u	x	n	x	n
CC(C)C[C@@H]1NC(=O)[C@H](Cc2ccccc2)N(C)C(=O)[C@H](C)NC(=O)c2ccccc2NC(=O)[C@H](Cc2ccc(O)cc2)N(C)C1=O	x	n	x	n	n	8.9µM
Cc1ccc(C(=O)Nc2ccc(C(=O)OCc3cc(=O)n4nc(C5CC5)sc4n3)cc2)cc1	x	n	u	n	x	x
Cc1ccc(C2C(C#N)=C(N)Oc3cc(N)ccc32)cc1 (centres undefined)	x	n	x	n	n	n
COc1ccc(CNC(=O)[C@H](C)N2C(=O)N3CCc4c([nH]c5ccccc45)[C@@]3(C)C2=O)cc1OC	x	32µM	x	u	n	3.5µM
COCCN(Cc1cc2cc(C)ccc2n2nnnc12)C(=S)Nc1cccc(C)c1	u	n	n	n	n	11.2µM
CCOc1ccc2c(c1)C(=O)C(=O)N2CC1COc2ccccc2O1 (centres undefined)	x	u	x	-65	n	n
ClC1=C(Cl)C(Cl)=C(Cl)C1=C/C=C/c1ccccc1	x	u	x	u	n	8.9µM
Oc1cccc2ccc(/C=C/c3ccccc3Cl)nc12	x	n	x	n	n	7.9µM
NS(=O)(=O)c1ccc(N/N=C/c2ccccn2)c([N+](=O)[O-])c1	u	n	u	-64	n	u
Cc1nnc(NC(=O)c2nc(SCc3ccccc3F)ncc2Cl)s1	n	n	n	n	x	x
Cc1ccc(S(=O)(=O)N2CCC([C@@H](C#N)c3ccccc3)CC2)cc1	x	x	x	n	x	x
CC(C)Cn1c(N)c(C(=O)CSc2nc3ncc(Cl)cc3[nH]2)c(=O)n(C)c1=O	u	15.8µM	u	n	x	u
COP(=S)(OC)Oc1ccc([N+](=O)[O-])cc1	x	22µM	x	x	n	x
Cc1ccc(-c2nc(CS(=O)CC(=O)N3CCN(c4ccc(F)cc4)CC3)c(C)o2)cc1 (centres undefined)	u	u	u	-63!	x	u
CCC(=O)OC(Cc1ccccc1)(c1ccccc1)[C@H](C)CN(C)C (some centres undefined)	x	n	x	u	x	u
COc1ccc(COc2cc(-c3cccc(OC)c3)nc3ccc(NC(C)=O)cc23)cc1	n	n	u	n	n	u
COc1ccc(N(C)C(=O)C2CCN(S(=O)(=O)c3cccc4nonc34)CC2)c(OC)c1	u	n	u	-60.7	n	n
